Assay results taken from ChEMBL document CHEMBL4808148, “HDAC6 screening dataset using tau-based substrate in an enzymatic assay yields selective inhibitors and activators” (2021).
Several values for one entry are separate records, joined by “and”; a condition that tells them apart may be missing. Identical values can stand only once. Screen size: about 5,600 compounds; about 150 (2.7%) showed an effect of 50% or more. The sample as a whole holds a higher share of strong results than the screen did. Starred links: 1 amine or outer side, 2 acyl side, 3 side chain; linkers in the order of their positions; H or OH if unused. Positions of bridges follow the written chain, without caps; N, C: chain ends. Non-standard residues stand in square brackets, D forms with d. Residues, ends and D or L forms follow the SMILES beside them. ξ: configuration not given here. *: point of attachment. hTyr(3S-OH,4S-OH,3'-OSO3H) = N[C@H](C(=O)O)[C@H](O)[C@@H](O)c1ccc(O)c(OS(=O)(=O)O)c1; Orn(4R-OH,5R-OH) = O=C([C@H](C[C@@H](O)[C@@H](O)N[*:3])N[*:1])[*:2]; Pro(3S-OH,4S-Me) = C[C@H]1CN[C@H](C(=O)O)[C@H]1O; X1 = CCCCCOc1ccc(-c2cc(-c3ccc(C(=O)*)cc3)no2)cc1; Gln(3R-OH) = NC(=O)C[C@@H](O)[C@H](N)C(=O)O; Hyp = O=C(O)[C@@H]1C[C@@H](O)CN1; ξThr(3R) = C[C@@H](O)C(N)C(=O)O

Tests used:
[1] = molecular target: T1, Protein deacetylase HDAC6 (Homo sapiens) (UniProt Q9UBN7); details: at 10 µM
T1 sequence (whole entry): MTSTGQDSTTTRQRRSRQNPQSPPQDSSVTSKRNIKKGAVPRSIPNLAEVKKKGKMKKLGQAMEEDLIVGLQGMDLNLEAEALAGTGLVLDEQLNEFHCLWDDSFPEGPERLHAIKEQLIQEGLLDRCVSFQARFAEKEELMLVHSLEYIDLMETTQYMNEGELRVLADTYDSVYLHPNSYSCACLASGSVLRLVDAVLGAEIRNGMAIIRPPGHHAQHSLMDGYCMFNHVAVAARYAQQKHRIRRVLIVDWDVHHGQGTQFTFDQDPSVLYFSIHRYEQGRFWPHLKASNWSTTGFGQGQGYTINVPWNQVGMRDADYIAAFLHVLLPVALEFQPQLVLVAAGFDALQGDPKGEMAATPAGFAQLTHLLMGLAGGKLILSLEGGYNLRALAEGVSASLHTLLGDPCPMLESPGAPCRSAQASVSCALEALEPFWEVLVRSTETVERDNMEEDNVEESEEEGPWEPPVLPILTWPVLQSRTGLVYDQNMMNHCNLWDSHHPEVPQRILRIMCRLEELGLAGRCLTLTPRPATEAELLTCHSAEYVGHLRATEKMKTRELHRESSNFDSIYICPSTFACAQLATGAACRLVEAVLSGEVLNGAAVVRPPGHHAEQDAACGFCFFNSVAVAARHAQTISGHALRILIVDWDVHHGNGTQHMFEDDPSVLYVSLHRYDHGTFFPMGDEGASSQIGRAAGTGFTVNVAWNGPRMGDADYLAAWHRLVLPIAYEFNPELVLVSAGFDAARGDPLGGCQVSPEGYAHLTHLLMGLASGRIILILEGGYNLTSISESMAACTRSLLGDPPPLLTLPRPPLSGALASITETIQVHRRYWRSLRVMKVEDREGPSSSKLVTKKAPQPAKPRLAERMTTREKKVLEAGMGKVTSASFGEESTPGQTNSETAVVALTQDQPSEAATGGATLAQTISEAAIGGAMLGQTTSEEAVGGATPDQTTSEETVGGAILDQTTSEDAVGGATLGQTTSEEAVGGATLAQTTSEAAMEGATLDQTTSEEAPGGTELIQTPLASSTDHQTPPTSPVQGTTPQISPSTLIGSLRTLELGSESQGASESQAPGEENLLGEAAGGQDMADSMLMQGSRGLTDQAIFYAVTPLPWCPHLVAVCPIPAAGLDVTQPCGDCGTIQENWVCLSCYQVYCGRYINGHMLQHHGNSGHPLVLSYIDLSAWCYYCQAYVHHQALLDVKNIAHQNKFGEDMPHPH

[2] = molecular target: Protein deacetylase HDAC6 (Homo sapiens) (UniProt Q9UBN7); details: at 10 µM; remark: listed apart in the source

Compound | inhibition [1] | inhibition [2]
COCCN1CCN(Cc2ccc(-c3n[nH]c4c3C(=O)c3c(NC(=O)NN5CCOCC5)cccc3-4)cc2)CC1 | -4.17% | 
Miriplatin, CHEMBL4303713 |  | -1.16%
COc1ccccc1OC(=O)c1ccccc1OC(C)=O | -4.29% | 
CC(=O)Nc1ccc(OC(C)=O)cc1 | -1.45% | 
CC(C)(C)c1ccc(-c2nc3ccccc3[nH]2)cc1 | 94% | 
C[C@]12CC[C@@H](O)C[C@@H]1CC[C@@H]1[C@@H]2CC[C@]2(C)C(c3ccccc3)=CC[C@@H]12 | -2.46% | 
CO/N=C(/C(=O)N[C@@H]1C(=O)N2C(C(=O)O)=C(Cn3ccc(=N)n3CCO)CS[C@H]12)c1csc(N)n1 | -0.61% | 
CC(=O)OC[C@H](N)C(=O)O | 3.65% | 
COC(=O)c1cc(OC)c2c(c1-c1c(CO)cc(OC)c3c1OCO3)OCO2 | -0.94% | 
N#Cc1cc(-c2n[nH]c(-c3ccncc3)n2)ccn1 | 61.8% | 
COc1ccc(-c2cnc3c(-c4cccc5ncccc45)cnn3c2)cc1 | -5.32% and -3.01% | 
N=C1N[C@H]2[C@H](CS[C@H]2CCCCC(=O)O)N1 | 1.67% | 
O=c1cc(-c2ccc(O)c(O)c2)oc2cc(O)cc(O)c12 | 51.1% | 
CCCCCOc1ccc(-c2cc(-c3ccc(C(=O)N[C@H]4C[C@@H](O)[C@@H](O)NC(=O)[C@@H]5[C@@H](O)[C@@H](C)CN5C(=O)[C@H]([C@H](O)CC(N)=O)NC(=O)[C@H]([C@H](O)[C@@H](O)c5ccc(O)c(OS(=O)(=O)O)c5)NC(=O)[C@@H]5C[C@@H](O)CN5C(=O)C([C@@H](C)O)NC4=O)cc3)no2)cc1 (stereo partly drawn) (X1-[Orn(4R-OH,5R-OH)][ξThr(3R)][Hyp][hTyr(3S-OH,4S-OH,3'-OSO3H)][Gln(3R-OH)][Pro(3S-OH,4S-Me)]; lactam 1-C) | 4.51% | 
Cn1c(/C=C/C(=O)NO)ccc1/C=C/C(=O)c1cccc(F)c1 | 76.3% | 
c1ccc(-c2cnn3cc(-c4ccc(OCCN5CCOCC5)cc4)cnc23)cc1 | 78.4% | 
Cc1cccc(C)c1NC(=O)[C@H]1CCCCN1C | 2.44% | 
Cc1ccc(-c2nn(C(C)(C)CNC(=O)c3ncccc3C)c3ncnc(N)c23)cc1 | 6.88% | 
CC(C)(O)CC(=O)O | 1.27% | 
COc1cc(CNC(=O)CCCC/C=C/C(C)C)ccc1O | -2.58% | 
O=C(Nc1cc(C(F)(F)F)ccc1O)Nc1cc(C(F)(F)F)ccc1O | 0.26% | 
Cc1nc2cnc3ccc(C#Cc4cccnc4)cc3c2n1-c1ccc(C(C)(C)C#N)cc1 | 3.93% | 

Compound | inhibition [1] | inhibition [2]
PHENYLMERCURIC ACETATE, CHEMBL1333953 |  | 62%
CNC[C@@H]1CC[C@@H](N)[C@H](O[C@H]2[C@H](O)[C@@H](O[C@H]3OC[C@](C)(O)[C@H](NC)[C@H]3O)[C@H](N)C[C@@H]2N)O1 | -3.43% | 
CC(C)C1=C2[C@H]3CC[C@@H]4[C@@]5(C)CC[C@H](OC(=O)CC(C)(C)C(=O)O)C(C)(C)[C@@H]5CC[C@@]4(C)[C@]3(C)CC[C@@]2([C@@H](O)CN(CCN(C)C)Cc2ccc(Cl)cc2)CC1=O | -0.39% | 
N=C(Nc1ccccc1)c1cccs1 | 14.8% | 
CC1(C)[C@@H]2C[C@H]1[C@@](C)(O)[C@@H](O)C2 | -1.04% | 
O=C(O)c1cc(O)c(O)c(O)c1 | -7.85% | 
c1cnc(NCc2ccc(CNc3ncccn3)cc2)nc1 | 0.03% | 
O=C(Nc1cnc(Cl)nc1)c1ccc(F)c(F)c1 | -4.2% | 
NC[C@H]1O[C@H](O[C@H]2[C@H](O)[C@@H](O[C@H]3O[C@H](CO)[C@@H](O)[C@H](N)[C@H]3O)[C@H](N)C[C@@H]2N)[C@H](N)C[C@@H]1O | -5.82% | 
CCC(=O)O[C@]1(C(=O)COC(C)=O)CC[C@H]2[C@@H]3C[C@H](C)C4=CC(=O)C=C[C@]4(C)[C@H]3[C@@H](O)C[C@@]21C | 1.57% | 
CS(=O)(=O)c1ccc(-c2cn3ccccc3n2)cc1 | 78.9% | 
CC(=O)SCCC(=O)N1C(C)CCCC1C(=O)O (centres undefined) | 7.82% | 
Cc1oc(-c2ccccc2)nc1CCOc1ccc(CC2SC(=O)NC2=O)c2sccc12 (centres undefined) | -4.87% | 
O=C(Nc1ccc(S(=O)(=O)Nc2ccccc2Cl)c(Cl)c1)c1ccccn1 | 13.9% | 
Cc1nc2ccc(-n3ncc(C(=O)c4cc5ccccc5[nH]4)c3N)cc2[nH]1 | 95.7% | 
CN(C)c1cc(CNCC(C)(C)C)c(O)c2c1C[C@H]1C[C@H]3[C@H](N(C)C)C(O)=C(C(N)=O)C(=O)[C@@]3(O)C(O)=C1C2=O | -4.38% | 
GADOTERIDOL, CHEMBL1200593 |  | -0.37%
CN1CCN(c2ccc3[nH]c(-c4ccc5[nH]c(-c6ccc(O)cc6)nc5c4)nc3c2)CC1 | 5.09% | 
O=C(O)c1ccccc1C(=O)Nc1ccc(-c2ccccc2)cc1 | 54.2% | 
gallium-triquinolin-8-olate, CHEMBL4303465 |  | 8.35%
CC(C)c1c2cc(-c3ccnc(N[C@H]4CC[C@H](NC5CCOCC5)CC4)n3)ccc2nn1C | 1.08% | 
O=C(O)c1ccccc1O | 3.65% | 
